From PubChem BioAssay AID651784 (National Center for Advancing Translational Sciences (NCATS), 2012)
Inconclusive results are not listed. The source made the active and inactive calls. Calls come from the whole dose curve; as a rule, active = well fitted inhibition curve with a large enough effect; inconclusive = small, poorly fitted or top-dose-only effect; inactive = no such curve, though single readings can be large or run the other way.

assay: Acumen qHTS Assay for Inhibitors of the mTORC1 Signaling Pathway in MEF (Tsc2-/-, p53-/-) Cells: Hit Validation; settings: Acumen imaging; activity change, negative = inhibition: at 37.3 µM (top of the series); note: nearly all actives have a fitted effect of over 65% in size
Source text: The mammalian target of rapamycin (mTOR) is an intracellular serine/threonine kinase Aberrant regulation of mTOR signaling plays a causative role in a number of human diseases, including cancer, benign tumors such as lymphangioleiomyomatosis (LAM) and Tuberous Sclerosis Complex (TSC), and metabolic diseases such as diabetes and obesity. This project aims to identify inhibitors of ribosomal protein S6 (rpS6) phosphorylation. The phosphorylation of rpS6 is a key event downstream of mTOR activation. The assay uses a phospho-specific antibody of phospho-rpS6 to detect inhibitors of mTOR activation. Mutations in the Tsc1 and Tsc2 genes are the underlying genetic lesions responsible for TSC, causing constitutive activation of the mTORC1 pathway and leading to profound effects on cell metabolism. Aberrant metabolism in cancer has recently received significant attention as a target to develop therapeutic agents in the treatment of cancer.1 As Tsc2-/- cells have lost the ability to respond to energy and growth factor deprivation, these cells are unable to properly down regulate cellular biosynthetic processes in response to metabolic stress, and are thus extremely sensitive to glucose deprivation-induced death.2 A central goal of this project is to explore the unique cell survival and metabolic properties of cells with Tsc1 or Tsc2 by screening for compounds that selectively target the Tsc2-/- MEFs by screening both Tsc2-/- and WT MEF cell lines. We hope to better understand these aspects of TSC physiology in order to exploit them for therapeutic benefit.
NIH Molecular Libraries Probe Production Centers Network [MLPCN]
NIH Chemical Genomics Center [NCGC]
Assay Submitter (PI): Blenis, John; Harvard University
For quantitative high throughput analysis of mTORC1 signaling, we developed a cell-based assay for immuno-fluorescence based detection of rpS6 phosphorylation on the Acumen Explorer that will be used a platform for the primary small molecule screen. Mouse embryonic fibroblasts (MEFs) are cultured in 1536-well plates using DMEM + 10% FBS. Twenty-four hrs after plating, test compounds (solubilized in DMSO) are delivered and incubated with the cells for 24 hrs at 37 degree Celsius. Following the incubation, media with compound is aspirated and the cells are fixed in 4% paraformaldehyde (PFA) containing PBS + 0.2% TX-100. Next, PFA is aspirated, cells are washed two times with PBS plus 0.2% TX-100 and the cells are blocked for 1 hr at room temperature (blocking buffer: LiCOR Blocking Buffer plus 0.2% TX-100). This is followed by aspiration and staining with Alexa-488 conjugated-phospho-rpS6 Ser235/236 antibody for 2 hours at room temperature (Cell Signaling Technology # 4803, 1:50 dilution in blocking buffer). Cells are washed two times with PBS plus 0.2% TX-100, and stained with 10 uM propidium iodide (PI) for 20-25 minutes for cell number measurement (1:500 dilution of Hoescht staining is also added for IN Cell imaging). The plates are scanned on the Acumen Explorer laser scanning instrument (TTP Labtech) using the 488nm laser for simultaneous excitation of the Alexa-488 and PI. […] Fluorescence emission from the PI stain is selected using a 575-640 nm band pass filter. The normalized phospho-S6 staining is calculated as the ratio of the integrated Alexa 488 intensity divided by the integrated PI intensity for the single concentration rapamycin control (7.5 nM) and DMSO columns. […] Inhibition of the pathway is defined based on the normalized phospho-S6 intensity in rapamycin treated cells. Active cells are defined as those with a normalized phospho-S6 staining above this threshold, and each treatment is reported as the % positive cells in the well, where thresholds are defined by selecting wells with the highest and lowest signal and differentiating between the % non-active and % active populations. In addition to the pathway specific phospho-S6 endpoint, the number of PI stained cells from the Acumen is recorded as a measure of cell viability. […]
Potency is the fitted concentration of half-maximal effect.

Row | Structure (SMILES) | Potency | activity change, negative = inhibition [%]
1 | O=C(c1ccccc1)c1ccc2nc(N3CCN(c4ccc(F)cc4)CC3)c3nncn3c2c1 | 18.5 µM (active) | –
2 | CCN(CC)C(=O)c1ccc(NC(=O)CCn2nc(-c3ccc(C)cc3)c3ccccc3c2=O)cc1 | – | -9.62
3 | O=C(NCCc1ccc(Cl)cc1)C(=O)NCC(c1cccs1)S(=O)(=O)c1cccs1 (configuration not stated) | – | -3.28
4 | Cc1cccc(N(CC(=O)NCCSc2ccc(Cl)cc2)S(=O)(=O)c2ccccc2)c1C | 13.1 µM (active) | –
5 | COc1ccccc1N=c1scc(-c2ccc(S(=O)(=O)N3CCCC3)cc2)n1C | 5.85 µM (active) | –
6 | CCOc1ccc(/C=C/c2nc(C#N)c(NCc3ccccc3)o2)cc1 | 1.04 µM (active) | –
7 | COc1ccc(S(=O)(=O)NCCc2sc3nc(-c4ccc(C)cc4)nn3c2C)cc1F | 7.36 µM (active) | –
8 | COc1ccc2nc(NC(=O)c3nc(S(=O)(=O)Cc4cccc(C)c4)ncc3Cl)sc2c1 | 2.07 µM (active) | –
9 | COc1ccc(N2CCN(C(=O)C3CCCN(S(=O)(=O)c4ccc5c(c4)CCCN5C(C)=O)C3)CC2)cc1 (configuration not stated) | 16.5 µM (active) | –
10 | Cc1ccc(-n2c(/C=C/c3ccc(Br)s3)nc3ccccc3c2=O)cc1C | – | -10.2
11 | CN[C@@H]1C[C@@]2(C)O[C@@H]([C@@H]1OC)n1c3ccccc3c3c4c(c5c6ccccc6n2c5c31)C(=O)NC4 | 0.0163 µM (active) | –
12 | Cc1oc(-c2ccc(Cl)cc2)nc1CN1CCC(C(=O)NCCCN2CCN(c3cccc(Cl)c3)CC2)CC1 | 5.85 µM (active) | –
13 | NC(N)=NC(=O)c1nc(Cl)c(N)nc1N | – | 57.9
14 | CCOc1ccc(CN(CCc2ccc3c(c2)OCO3)Cc2ccc(C)cc2)cc1 | – | -0.408
15 | Cc1ccccc1-c1nc(CN2C(=O)CN=C(c3ccccc3)c3ccccc32)c(C)o1 | – | -13.1
16 | CCCCOc1ccc(CN2C(=O)C(=O)c3cc(C)ccc32)cc1OC | 0.261 µM (active) | –
17 | COc1ccc(C(=O)Nc2ccc3c(c2)N(C)C(=O)c2ccccc2S3)cc1OC | 10.4 µM (active) | –
